In all, about 5,500 compounds went through this assay and about 2,000 (36%) were called active. Another 18% or so got no clear call; they are omitted. No stated cut-off is given here; in the data, active means normalized growth mostly below about 0.91 (no sharp cut-off); inconclusive means no clear call, values can overlap the other calls; inactive means mostly above about 0.92. The list shows a part of the results.
Assay: chemical genetic growth profiling, strain panel (AID 1159580);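 further: tested at 20 µM; growth read once vehicle control cultures reached saturation at 30 °C; 1 = growth at the plate median or of vehicle wells; lower values mean less growth of the strain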
Conditions: growth OD
[1] = S. cerevisiae deletion strains, locus YAL013W, strain DEP1, hits give low values
[2] = S. cerevisiae deletion strains, locus YBR229C, strain ROT2, hits give low values
[3] = S. cerevisiae deletion strains, locus YDL101C, strain DUN1, hits give low values
[4] = S. cerevisiae deletion strains, locus YDR150W, strain NUM1, hits give low values
[5] = S. cerevisiae deletion strains, locus YEL061C, strain CIN8, hits give low values
[6] = S. cerevisiae deletion strains, locus YGR078C, strain PAC10, hits give low values
[7] = S. cerevisiae deletion strains, locus YHR030C, strain SLT2, hits give low values
[8] = S. cerevisiae deletion strains, locus YHR087W, strain rtc3, hits give low values
[9] = S. cerevisiae deletion strains, locus YJR043C, strain POL32, hits give low values
[10] = S. cerevisiae deletion strains, locus YJR075W, strain HOC1, hits give low values
[11] = S. cerevisiae deletion strains, locus YKL190W, strain CNB1, hits give low values
[12] = S. cerevisiae deletion strains, locus YLR039C, strain RIC1, hits give low values
[13] = S. cerevisiae deletion strains, locus YLR058C, strain SHM2 (second series), hits give low values
[14] = S. cerevisiae deletion strains, locus YLR085C, strain ARP6, hits give low values
[15] = S. cerevisiae deletion strains, locus YLR262C, strain YPT6, hits give low values
[16] = S. cerevisiae deletion strains, locus YML094W, strain GIM5, hits give low values
[17] = S. cerevisiae deletion strains, locus YMR219W, strain ESC1, hits give low values
[18] = S. cerevisiae deletion strains, locus YMR263W, strain SAP30, hits give low values
[19] = S. cerevisiae deletion strains, locus YMR307W, strain GAS1, hits give low values
[20] = S. cerevisiae deletion strains, locus YNL153C, strain GIM3, hits give low values
[21] = S. cerevisiae deletion strains, locus YNL298W, strain CLA4 (second series), hits give low values
[22] = S. cerevisiae deletion strains, locus YNL322C, strain KRE1, hits give low values
[23] = S. cerevisiae deletion strains, locus YNR030W, strain Alg12, hits give low values
[24] = S. cerevisiae deletion strains, locus YPL055C, strain LGE1, hits give low values
[25] = S. cerevisiae deletion strains, locus YPL241C, strain CIN2, hits give low values
[26] = S. cerevisiae deletion strains, locus YPR135W, strain CTF4, hits give low values
[27] = S. cerevisiae strains, strain wild type, hits give low values
[28] = S. cerevisiae deletion strains, locus YCL061C, strain MRC1, hits give low values
[29] = S. cerevisiae deletion strains, locus YNL128W, strain TEP1, hits give low values

Measured: normalized growth

N#CCC(=O)N(Cc1ccccc1F)C(=O)NC1CCCCC1
inactive: [1] 0.993 | [2] 1.01 | [3] 0.994 | S. cerevisiae deletion strains, locus YDL134C, strain PPH21, hits give low values 0.98 | [4] 0.997 | [5] 1 | [6] 0.994 | S. cerevisiae deletion strains, locus YGR229C, strain SMI1, hits give low values 0.987 | [7] 0.957 | [8] 0.974 | [9] 0.994 | [10] 0.963 | [11] 1 | [12] 0.915 | [13] 1 | [14] 0.989 | [15] 0.935 | [16] 0.996 | [17] 0.998 | [18] 1 | [19] 0.913 | [20] 0.988 | [21] 1.01 | [22] 1.01 | [23] 0.986 | [24] 1.01 | [25] 0.994 | [26] 0.866 | [27] 0.997

COC(=O)c1cccc([N+](=O)[O-])c1-c1c(C(=O)OC)cccc1[N+](=O)[O-]
inactive: [1] 0.995 | [2] 1.01 | [28] 1.03 | [3] 1.03 | [4] 1.02 | [5] 0.983 | [6] 1.03 | [7] 1.06 | [8] 0.997 | [9] 1.01 | [10] 0.981 | [12] 0.994 | [13] 0.999 | [14] 1.03 | [15] 0.97 | [16] 0.988 | [17] 0.99 | [18] 1.03 | [19] 0.971 | [29] 0.999 | [20] 1.03 | [21] 1.02 | [22] 1 | [23] 1.03 | S. cerevisiae deletion strains, locus YOL006C, strain TOP1, hits give low values 1.08 | [24] 0.974 | [25] 1 | [26] 1.06 | [27] 1.02

O=C(O)c1cccc([N+](=O)[O-])c1C(=O)Nc1ccc(F)cc1
active: [12] 1.22 [resistant] | [15] 1.19 [resistant]
inactive: [1] 1.01 | [2] 0.996 | [28] 1.01 | [3] 1.01 | [4] 1.03 | [5] 0.98 | [6] 1.01 | [7] 1.1 | [8] 0.965 | [9] 1 | [10] 1.01 | [11] 0.986 | [13] 0.991 | [14] 1 | [16] 1.01 | [17] 0.998 | [18] 0.996 | [19] 0.932 | [29] 0.984 | [20] 1.01 | [21] 0.97 | [22] 1.02 | [23] 0.996 | [24] 0.979 | [25] 1.04 | [26] 1.04

From PubChem BioAssay AID1159580 (chemical genetic matrix, 2015)
